Source: PubChem BioAssay (several laboratories)
PolyA inhibitor: yeast polyadenylation inhibition; S. cerevisiae SKY197-pL101 polyadenylation reporter, beta-gal luminescence; efflux-impaired pdr1/pdr3 knockout yeast; score 100 = 6 SD above DMSO; activity score, % at 12 µM; 300,000 compounds, 0.02% hits; AID 1875;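 active means lowest replicate activity score at least 50, where 100 means six control SD above control mean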;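 further: yeast exposed to compound for 9 h at 30 °C; higher score means more reporter readthrough which indicates perturbed polyadenylation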
Platelet DG rel: modulates dense granule release in human platelets; human platelet-rich plasma, SFLLRN dense granule ATP release, luminescence; inhibition, %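 (compounds screened at 7.5 µM in platelet-rich plasma)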; 300,000 compounds, 0.22% hits;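 active means mean replicate score, as percent of positive control, at or above 50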
AHR activator: activates the human aryl hydrocarbon receptor. P35869. AHR-responsive luciferase reporter cells, luminescence. activation, % at 5 µM. 320,000 compounds, 2.5% hits; in the data active means activation above about 47%;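 further: 0% = vehicle wells and 100% = reference agonist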
p-CIP stab down: p/CIP protein destabilization. 290,000 compounds, 0.01% hits. F442A p/CIP-EGFP cells, EGFP fluorescence, 16 h. decrease of EGFP signal, % at 10 µM;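 active means EGFP signal decrease of at least 30% at 10 µM or well 3 SD below plate mean, unless failing retest; inactive means the rest, including hits failing retest or dose response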
HIF act: HIF pathway transcriptional activation. U2OS HRE-luciferase reporter, luminescence; normalized: DMSO 0%, desferrioxamine 100%. activation, % at 7.5 µM (by protocol). 300,000 compounds, 0.32% hits. AID 1910;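 active means mean activation of at least 10% of the iron chelator positive control signal, with at least half of replicates also reaching 10%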
* marks the source's active call; other numbers are inactive results; . = not tested or not shown. Shown are actives, neighbours in structure and some others; about 2.8% of the full set was active somewhere.

SMILES	PolyA inhibitor	Platelet DG rel	AHR activator	p-CIP stab down	HIF act
CCOc1ccc(NC(=O)CN(C)C(=O)c2ccc3c(c2)C(=O)N(CCC(C)C)C3=O)cc1OCC	-13.4	0.7	1.5	-1.7	-1.7
O=C(CN1CCC(C(=O)c2ccc(Cl)cc2)CC1)Nc1ccc2c(c1)OCCO2	-0.1	-6.6	-0.6	4.5	74.4*
COc1ccc(NC(=O)/C=C/c2ccccc2[N+](=O)[O-])c(OC)c1	14.6	-15.2	76.8*	-2.0	0.5
COc1ccc(Nc2nc(N)nc(COc3ccc(OC)cc3)n2)cc1	-3.0	-2.9	60.2*	-6.7	3.2
Clc1ccc(C2=Nn3c(Cn4nnc5ccccc54)nnc3SC2)cc1	-6.7	-2.3	4.7	5.0	0.1
COc1ccc(/C=N/NC(=S)Nc2cc(S(=O)(=O)N3CCOCC3)ccc2N2CCOCC2)cc1O	10.7	14.8	7.3	-5.8	34.9*
O=C(CN(c1cccc(Cl)c1)S(=O)(=O)c1ccc(Cl)cc1)N1CCc2ccccc2C1	-29.3	-15.1	60.8*	-11.2	0.1
Oc1ccc(C2C=C(c3ccc(F)cc3)Nc3ncnn32)cc1 (stereo unspecified)	-6.2	1.8	.	11.1	0.2
COc1ccc2nc(-c3cccc(N)c3)[nH]c2c1	18.9	28.4	23.7	-33.4	12.7*
CN(C)c1ccc(/C=C2\CCCc3c2nc2ccccc2c3C(=O)O)cc1	7.2	-2.5	8.2	-7.3	2.1
O=C(Cn1nnc(-c2ccccc2Cl)n1)NCc1ccc2c(c1)OCO2	-3.4	-4.0	64.0*	-10.5	0.1
O=C(N/N=C/c1ccc(C(=O)O)cc1)C1=NNC(c2ccccc2)(c2ccccc2)C1	-4.2	1.5	0.0	22.5	-0.3
CC(C)(CNC(=O)c1cccc(S(=O)(=O)Nc2ccc(Br)cc2)c1)N1CCOCC1	11.6	5.4	3.1	.	-0.4
COc1ccccc1NC(=O)c1oc2ccccc2c1NC(=O)c1cc(OC)c(OC)c(OC)c1	-14.8	0.0	21.2	.	1.4
Nc1nnc(-c2ccc(F)cc2)s1	-11.6	10.7	2.9	-13.8	0.5
Nc1cccc(-c2nc3ccc(N)cc3s2)c1	-1.3	76.2*	10.1	0.0	3.1
COc1ccc(-c2nc(-c3cccnc3)no2)cc1OC	-8.3	-6.4	-4.2	-3.8	3.3
COc1cc(OC)c(C(=O)Nc2cc(Cl)ccc2-n2cncn2)cc1OC	0.2	-13.9	59.2*	.	-18.5
Cc1cc(/C(N)=N/OC(=O)c2cccc(Cl)c2)no1	-7.1	8.3	38.0	-9.2	2.3
Cc1cccc(C(=O)NNC(=O)c2cc3cc4ccccc4nc3s2)c1	1.9	.	74.4*	-9.8	.
Cc1cc(C)c(C#N)c(SCc2nc3ccccc3c(=O)[nH]2)n1	-14.6	-0.5	51.4*	8.0	0.4
COc1ccccc1-c1cc(-c2ccc(O)cc2)nc(N)c1C#N	3.4	-12.1	62.1*	5.0	-26.2
Oc1ccc(-c2csc(-c3ccccc3)n2)cc1O	2.6	12.2	2.4	5.5	3.6
COc1cc2c(cc1OC)C1=C(C#N)CN(CC(=O)O)CN1CC2	-12.5	52.0*	6.4	-13.0	-0.1
O=C(CCCc1ccccc1)Nc1ccccn1	-1.7	-8.1	0.4	0.8	15.0*
SMILES	PolyA inhibitor	Platelet DG rel	AHR activator	p-CIP stab down	HIF act
Cc1csc(-c2cnn(-c3ccccc3)c2NC(=O)c2cccc(C(F)(F)F)c2)n1	-18.5	2.0	3.5	6.5	0.7
Cc1ccnc(NC(=O)CCCc2ccccc2)c1	12.9	-3.8	2.9	-1.2	2.1
Cc1ccc(S(=O)(=O)NCC(=O)N2CCOCCOCCOCC2)cc1	-7.1	-0.6	-3.0	21.0	-0.3
CCn1c(CNc2ccc(Cl)cc2)nnc1SCc1ccc(C)cc1	-12.5	4.9	50.5*	17.5	-0.5
CCc1nnc(NC(=O)c2cccc(C(=O)Nc3nnc(CC)s3)n2)s1	-9.6	-7.2	8.3	4.5	-0.1
Cc1cc(C)cc(C(=O)NCC(=O)NNC(=O)CSc2ccccc2F)c1	.	.	1.7	.	.
Cc1ccc2[nH]c(=O)c(-c3nc4ccccn4c3NCc3ccco3)cc2c1	-9.2	-0.4	47.7*	9.3	1.8
Cc1ccc(S(=O)(=O)N2CCOCC2)cc1NC(=O)COC(=O)CSc1ccc(Br)cc1C	-7.8	-5.7	-1.9	-2.4	-0.3
COc1ccc(OC)c(NC(=O)CCn2ccnc2)c1	16.1	6.0	28.9	4.2	0.1
Cc1ccn2c(NCc3ccc4c(c3)OCO4)c(-c3ccc(O)cc3)nc2c1	-8.2	15.3	66.0*	-7.9	1.2
C=C(C)CNC(=S)N/N=C1\CCCCc2ccccc21	4.9	9.7	5.2	-16.3	-0.3
COc1ccc(-c2nn(-c3ccccc3)cc2/C=N/O)cc1OC	-22.1	6.1	38.2	-28.4	-0.1
CN(CC(=O)NCCc1ccccc1)S(=O)(=O)c1ccccc1	0.6	-7.1	-0.1	1.0	-0.6
N#C/C(=C(\O)Cc1ccccc1)c1nc2ccccc2[nH]1	36.3	7.7	50.3*	-3.6	0.3
COc1ccc(C)cc1Nc1n[n+](C)c(-c2ccc(C(=O)O)cc2)s1	.	.	.	-4.3	.
CN1C(=O)/C(=C2\SC(N)=NC2=O)c2ccccc21	2.8	3.1	73.4*	0.0	0.3
Oc1ccc(Br)cc1-c1cc(-c2ccccc2)n[nH]1	-33.4	9.0	60.8*	-7.1	1.4
O=C(Nc1nc2ccccc2n1CCN1CCCCC1)c1ccc(Cl)cc1	23.6	6.7	11.0	-3.6	0.8
COC(=O)c1sccc1NC(=O)c1ccc(C)s1	-11.3	2.9	50.3*	1.4	0.1
O=C(NCCCn1ccnc1)c1noc2c1CCCC2	14.4	-3.3	48.2*	-2.2	-0.3
CCOC(=O)c1c(C)oc(/N=C/c2ccccc2O)c1C#N	12.6	-2.5	-0.2	20.6	-0.4
O=C(Nc1nccs1)c1ccc(-c2ccc(F)c(Cl)c2)o1	-4.2	-10.6	71.9*	2.7	4.3
O=[N+]([O-])c1ccc(S(=O)(=O)N2CCN=C2SCc2ccc(F)cc2)cc1	15.7	-7.5	-1.0	-13.1	-0.3
COC(=O)C1=C(C)NC(C)=C(C(=O)OC)C1c1ccc2ccccc2n1	-0.5	-3.6	22.1	3.4	5.4
N/C(=N\OC(=O)c1ccc(Cl)c(Cl)c1)c1ccccn1	-20.4	11.6	71.7*	3.2	-0.8
SMILES	PolyA inhibitor	Platelet DG rel	AHR activator	p-CIP stab down	HIF act
CCC(C)c1ccccc1NC(=O)c1cc2cccc([N+](=O)[O-])c2[nH]1 (stereo unspecified)	21.2	2.1	55.1*	5.4	0.5
Cc1cc(/C=C2/NC(=O)N(Cc3ccccc3F)C2=O)c(C)n1C(C)C	-15.3	4.1	113.9*	-20.9	0.3
CCCN(CCC)CCNC(=O)c1cc2c(-c3ccc(Cl)cc3)nn(C)c2s1	8.2	5.3	39.3	3.9	0.6
COc1ccc(N2CCN(S(=O)(=O)CC34CCC(CC3=O)C4(C)C)CC2)cc1 (stereo unspecified)	0.4	3.6	0.3	2.4	0.2
COc1cc2c(cc1OC)-c1cc(Nc3cccc(F)c3)nc(=O)n1CC2	1.7	70.9*	.	0.3	-0.3
Cc1ccc(NC(=O)c2ccc(-n3cccn3)c([N+](=O)[O-])c2)cc1	4.8	-2.9	-2.0	-3.6	0.4
O=C(Nc1ccc(F)cc1)c1cccc2ccccc12	-0.6	-4.1	57.5*	4.2	-0.5
CCn1c(SCc2nc3ccccc3c(=O)[nH]2)nc2ccccc2c1=O	-3.5	-0.3	67.3*	-6.3	-0.1
